Among all 52,000 compounds or so, about 4,300 (8.3%) were called active. The full list was thinned out, with actives kept by preference. A number with no mark means an inactive call. No stated cut-off is given here; in the data, active means survival mostly below about 52% (no sharp cut-off); inactive means mostly above about 56%.
Tested on: DeltatarO mutant
Test: growth inhibition of S. aureus wild type versus tarO mutant, primary screen, teichoic acid synthesis inhibitors, RN4220, OD600 (AID 463173)
Conditions: OD600, 18 h, stronger effect = lower value, screened at 18.75 µg/mL (by protocol)

Row | SMILES | survival
1 | COc1ccc(CNC(=O)CCc2c(C)c3cc4c(C)c(C)oc4cc3oc2=O)cc1OC | 104%
2 | CCSc1nc2c([nH]c3ccccc32)c(=O)n1-c1ccc(F)cc1 | 87%
3 | CC(=O)c1ccc(NC(=O)c2nc3ccccc3n(C)c2=O)cc1 | 80%
4 | COc1ccc(N2C(=O)C(C)C(Cc3ccc(C)cc3)C2=O)cc1 (stereo unspecified) | 103%
5 | Cc1ccc(-c2nnn3c2nc(NC2CCC(C)CC2)c2ccccc23)cc1 (stereo unspecified) | -4% (active)
6 | CC(=O)Nc1ccc(NC(=O)c2cc3c(=O)n(Cc4cccnc4)ccc3nc2C)cc1 | 57%
7 | O=S(=O)(NCCS(=O)(=O)N1CCN(c2cccc(Cl)c2)CC1)c1ccc(F)cc1 | 83%
8 | COc1ccc(Nc2nc3c(S(=O)(=O)c4ccccc4)nnn3c3ccc(Cl)cc23)cc1OC | 117%
9 | COCCCn1c(SCC(=O)NCc2ccccc2)nc2c(sc3ccccc32)c1=O | 82%
10 | CCc1cccc(C)c1NC(=O)CCCn1nc(C)c2sc3ccccc3c2c1=O | 86%
11 | CCN(C(=O)CSc1nc2ccccc2n1CC(=O)Nc1ccc(F)cc1F)c1ccccc1 | 77%
12 | Cc1ccc2oc(C(=O)Nc3c(C(=O)c4ccc(C)c(F)c4)oc4ccccc34)cc(=O)c2c1 | 58%
13 | CCn1cc(C(=O)N2CCN(c3ccccc3F)CC2)c(=O)c2cc(S(=O)(=O)N(C)C3CCCCC3)ccc21 | 79%
14 | Cc1ccc(Cn2ccn(CC(=O)Nc3c(C)cc(C)cc3C)c(=O)c2=O)cc1 | 47%
15 | COC(=O)c1ccc(Nc2nc(-c3ccc(C)cc3)nc3ccccc23)cc1 | 9% (active)
16 | N#Cc1nc(-c2ccc(COc3ccc(Cl)cc3)o2)oc1N1CCN(c2ccccc2)CC1 | 64%
17 | CC1CN(C(=O)C(C)Sc2nc(-c3ccccc3)cc(C(F)(F)F)n2)CC(C)O1 (stereo unspecified) | 78%
18 | CCOc1ccccc1N1CC(c2nc3ccccc3n2CCOc2ccc(OC)cc2)CC1=O (stereo unspecified) | 62%
19 | O=C(NCCc1ccc(Cl)cc1)C(=O)NCC(c1ccc2c(c1)OCO2)N1CCOCC1 (stereo unspecified) | 117%
20 | CCOC(=O)c1ccc(N2C(=O)c3n[nH]c(-c4ccco4)c3C2c2ccc(O)c(OCC)c2)cc1 (stereo unspecified) | 69%
21 | CCN(CC)CCNC(=O)c1c(C)oc2ncnc(N3CCOCC3)c12 | 130%
22 | O=C(c1ccccc1)n1nc(-c2ccco2)nc1NCc1ccccc1Cl | 103%
23 | Fc1ccc(-c2cn3ccccc3n2)cc1 | 74%
24 | Cc1sc2c(c1C)c(=O)n(CCc1ccccc1)c(=O)n2Cc1ccc(F)cc1 | 52%

Row | SMILES | survival
25 | N#Cc1ccc(-c2cccs2)nc1SCc1ccc(Br)cc1 | 74%
26 | O=C(Nc1ccc(F)cc1)C1CCN(c2nc3ccccc3nc2C(F)(F)F)CC1 | 118%
27 | CCOC(=O)Nc1ccc2c(c1)OCO2 | 79%
28 | COc1ccc(OC)c(NC(=O)c2ccc3c(Cl)c4c(nc3c2)CCCC4)c1 | 82%
29 | CCOc1ccc(-c2cc(C(=O)NCc3ccc(OC)cc3)c3c(-c4ccc(F)cc4)[nH]nc3n2)cc1 | 77%
30 | COc1cc(NC(=O)CSc2nc3nc(C)c(Cc4ccccc4)c(C)n3n2)cc(OC)c1OC | 80%
31 | Cc1ccc(C(=O)c2cn(Cc3ccc(Cl)cc3)c3nc(C)ccc3c2=O)cc1 | 34%
32 | Clc1ccc(CCNC(c2cccc(Cl)c2)c2nnc(-c3ccccc3)o2)cc1 (stereo unspecified) | 11% (active)
33 | COc1ccc(NC(=O)c2c(C)oc3ccc(O)c(CN4CCCC(C)C4)c23)cc1Cl (stereo unspecified) | 52% (active)
34 | CCn1cc(C(=O)N2CCN(c3ccc(C(C)=O)cc3)CC2)c2cc(OC)c(OC)cc2c1=O | 164%
35 | Clc1cccc(CSc2nnc(C3CCNCC3)o2)c1 | 104%
36 | CCC(C(=O)NCc1ccccc1OC)n1nc(C)n2c(cc3sccc32)c1=O (stereo unspecified) | 82%
37 | Cc1ccc(-n2ncc(C(=O)N3CCN(c4ccccn4)CC3)c2C2CCN(C(=O)OC(C)(C)C)CC2)cc1C | 72%
38 | CCOC(=O)c1cn(CC(=O)Nc2ccc(OC)cc2OC)nn1 | 83%
39 | CCOC(=O)c1sc(=S)n(C)c1C | 88%
40 | CCCCN(CC)Cc1ccc(CNS(=O)(=O)c2cc3c(cc2Cl)NC(=O)CO3)o1 | 0% (active)
41 | CCc1ccc(NS(=O)(=O)c2ccc3[nH]cc(C(=O)NCCc4ccccc4)c(=O)c3c2)cc1 | 87%
42 | Cc1ccc(N(C(=O)c2ccco2)C(C(=O)NC2CCCC2)c2ccc(N(C)C)cc2)c(C)c1 (stereo unspecified) | 93%
43 | CC(C)n1c(=O)c2oc3ccccc3c2n(Cc2ccccc2F)c1=O | 50%
44 | COC(=O)C1=NNC2(c3ccc(C)cc3)C(=O)N(c3ccc(C)cc3)C(=O)C12 (stereo unspecified) | 107%
45 | O=C(c1cccn2c(=O)c3cc(Cl)ccc3nc12)N1CCN(c2ccccc2F)CC1 | 76%
46 | CCCN(CCC)c1cc(C)nc2nc(-c3ccc(Cl)cc3)nn12 | 52%
47 | Cc1c(Cl)cccc1Nc1nc2ccc(C(=O)c3ccccc3)cc2n2cnnc12 | 77%
48 | O=C(Cn1c(=O)n(-c2ccccc2)c(=O)c2ccc(C(=O)NCc3ccc4c(c3)OCO4)cc21)Nc1ccc(Br)cc1 | 79%

Row | SMILES | survival
49 | Cc1ccccc1OCC(=O)Nc1nnc(S(=O)(=O)N2CCCCCC2)s1 | 73%
50 | COc1cccc(CNC(=O)Cn2c(=O)oc3cc(S(=O)(=O)N4CCCC4)ccc32)c1 | 122%
51 | COC(=O)c1c(NC(=O)c2ccc(OC)cc2OC)sc2c1CCCCC2 | 47%
52 | Cc1ccc(C(=O)O)cc1Nc1nc2ccccc2n2nnnc12 | 82%
53 | Cc1ccc2c(CN3CCN(C(=O)c4ccc(F)cc4)CC3)cc(=O)oc2c1 | 33% (active)
54 | COc1ccc(CNC(=O)C2CCN(S(=O)(=O)c3ccc4nc5c(c(C(=O)O)c4c3)CCCC5)CC2)cc1 | 99%
55 | COc1cccc(C(=O)Nc2ccc(-c3cc(C(F)(F)F)nn3-c3ccccc3)cc2)c1 | 46%
56 | CCn1c2ccccc2c2cc(NC(=O)COc3cc(C)c(Cl)c(C)c3)ccc21 | 50% (active)
57 | Cc1ccc(Cn2ccnc2SCC(=O)NC2CCCC2)cc1 | 89%
58 | O=C(NCCCN1CCN(c2ccc(F)cc2)CC1)c1cc2c(Cl)nc3ccccc3c2s1 | 91%
59 | CCCSc1ncc(Cl)c(C(=O)Nc2c(C(=O)Nc3ccc(OC)cc3)oc3ccccc23)n1 | 68%
60 | Cc1ccc2cccc(NC(=O)c3ccc(-c4cc(Cl)ccc4Cl)o3)c2n1 | 71%
61 | CCOc1ccc(Nc2nc(C)c(NC(=O)c3cccc(OC)c3)c(Nc3ccc(OCC)cc3)n2)cc1 | 112%
62 | CC(C)c1ccc(NC(=O)C(Cc2ccccc2)n2cccc2)cc1 (stereo unspecified) | 23% (active)
63 | Cc1cc(C)cc(NC(=O)NCCc2c(C)nn(C)c2C)c1 | 64%
64 | Cn1c(C(=O)N2CCc3ccccc32)cc2sccc21 | 91%
65 | COc1cccc(-c2nnc(SCC(=O)NC3CCCCC3)o2)c1 | 73%
66 | CCOc1ccc(NC(=O)CSc2nnc3scc(-c4ccccc4)n23)cc1 | 17% (active)
67 | CC1Cc2ccccc2N1S(=O)(=O)c1nnc(NC(=O)c2cccc(F)c2)s1 (stereo unspecified) | 6% (active)
68 | CCc1nnc(NC(=O)c2nc(S(=O)(=O)Cc3cccc(C)c3)ncc2Cl)s1 | 31% (active)
69 | COc1ccc(CNCCC(c2ccccc2)c2ccc3c(c2)OCO3)cc1 (stereo unspecified) | -14% (active)
70 | Fc1ccc(Nc2nc(Nc3ccc(F)cc3)nc(N3CCOCC3)n2)cc1 | 87%
71 | Cc1ccc(NC(=O)C2CCN(c3nn4c(=O)cc(C)nc4s3)CC2)cc1 | 104%
72 | CCN(CC)c1ccc(NC(=O)c2cnn3c(C(F)F)cc(-c4ccccc4)nc23)cc1 | 59% (active)

Row | SMILES | survival
73 | Cc1cccc(NC(=O)CN2C(=O)C(c3ccc(F)cc3)=NC23CCCCCC3)c1 | 87%
74 | O=C(NCc1cccs1)c1ccc2c(c1)sc1nc(-c3ccccc3)cn12 | 82%
75 | Cc1ccc(OC(=O)c2ccc3snnc3c2)cc1 | 115%
76 | COc1cccc(CNC(=O)CSC2=Nc3ccccc3C3=NC(C(C)C)C(=O)N23)c1 (stereo unspecified) | 69%
77 | COc1ccc(-n2c(SCC(=O)c3ccccc3)nc3c([nH]c4ccccc43)c2=O)cc1 | 98%
78 | Cc1ccc(CSc2nc(-c3cccs3)ccc2C#N)cc1 | 25% (active)
79 | Cc1ccc(C(=O)c2oc3ccccc3c2NC(=O)c2cc(-c3ccc(Cl)cc3)on2)cc1 | 87%
80 | CCN(Cc1ccccc1)C(=O)CCc1c(C)nc2c(c(C)nn2-c2ccc(C)c(C)c2)c1C | 95%
81 | CC(C)CCOc1ccc(C2N=C(N)Nc3nc4ccccc4n32)cc1 (stereo unspecified) | -3% (active)
82 | Cc1cccc(NC(=O)C2CCN(S(=O)(=O)c3cccc4nsnc34)CC2)c1C | 88%
83 | Cc1ccc(S(=O)(=O)N(CC(=O)Nc2ccc(Cl)cc2Cl)c2ccccc2C)cc1 | 106%
84 | COC(=O)c1c(NC(=O)COc2ccc(C)cc2Br)sc2c1CCCC2 | 61%
85 | COc1cccc(OCc2nc3ccccc3n2CCOc2ccccc2)c1 | 35% (active)
86 | COc1ccc2c(Sc3ccccc3)c(C(=O)NCCc3ccc(Cl)cc3)[nH]c2c1 | 98%
87 | COc1cc(-c2nc(-c3cccc(Cl)c3)c(-c3ccccc3)[nH]2)cc(OC)c1OC | 126%
88 | Fc1ccc(-c2ccc(CNCCSc3nnnn3-c3ccccc3)o2)cc1 | 28% (active)
89 | COc1ccccc1NC(=O)N1CCN(Cc2ccccc2)CC1 | 87%
90 | CC(C(=O)NCc1ccco1)N1CCN(C)CC1 (stereo unspecified) | 95%
91 | COc1ccccc1N1CCN(C(=O)Cn2ncc3c2-c2cc(C)ccc2OC3)CC1 | 58%
92 | Cc1cccc(NC(=O)c2ccc(-c3ccccc3)s2)c1 | 82%
93 | CCCSc1ncc(Cl)c(C(=O)Nc2ccc(CC)cc2)n1 | 42% (active)
94 | CCCN(Cc1cc2cc(C)ccc2[nH]c1=O)C(=O)c1cccc(Cl)c1 | 73%
95 | Cc1cccc2nc(-c3cccnc3)c(Nc3ccc(C(C)C)cc3)n12 | 70%
96 | Cc1ccc(-c2cc(C(=O)NCCc3ccccc3)c3ccccc3n2)cc1C | 88%

Reference: PubChem BioAssay AID463173 (ICCB-Longwood Screening Facility, Harvard Medical School, 2010)
